32 molecules from the supplement of paper PMC12632987 can be followed below.

B1: usp_38_diff_out_18_14_290 (protein)
chain: SEELSKAEISALELLKKEVKENTERTIKLLEKVKDDPELVKRVMERAERNLAGVRAYAEDVKERAKERGDEETVKAAEELLKEIEEARKKLKEEYKKVMA
B2: usp_38_diff_out_18_14_268 (protein)
chain: SEELAEAEVSNLKTLERDVKEDTERVIRLLRKNKDDPERVKRIYERAKRDLAGVRAYAEEVKRRAEEEGWEEVVAAAERLLKTIDEARKRIEEEYKRVME
B3: usp_38_diff_out_18_14_261 (protein)
chain: SEELSEAKISALKLLEKSVKEDTERKIRLLEKAKDDPERVKRIYERALRELAGVREYAEEVLKEAKEAGDEETAEAAKRLLKTIEEARERLEEEYKRVMA
B4: usp_38_diff_out_18_14_267 (protein)
chain: SAELSEALKSNLETLTADVAADTDRVIRLLDARKDDPEAVKRIHERARRNLAGVEAYAEEVKAEAEKAGDAEVKAAAEKLLAAVAAARARIDARYAEVMA
B5: usp_38_diff_out_18_14_279 (protein)
chain: SEELNEALLSNLESLKEDVERDTERVLRLLEANRDDPERVKRIVERAERNLAGVIEFAKEVLKEAEKAGNEELLKAAKELIKRAKEALERIRRKAEEVLA
B6: usp_38_diff_out_18_14_284 (protein)
chain: SAELAAAEKAALEILKTDVKKDTERVIRLLKKAKDDPERVKRIYERAKRNLEGVETYAKEVLERAKKAGDKETKAAAEELLKEIEEAKKKIEEAYKEVMA
B7: usp_38_diff_out_18_14_273 (protein)
chain: SEERREALLSNLKSLKKDVKEYTKRVLKLLEKNKNDPERVKRIYERAKRNLAGVKAYAEEVLKEAKEEGDEETLKAAEELIKEAKEAEEKIKKKVEEVLK
B8: usp_38_diff_out_18_14_282 (protein)
chain: MEELSEALKSNLESLKKDVEEDTKRVIELLEKNKDDPERVKRIYERAERNLEGVLTYAEEVLELAEKLGDEEVKKAAEELKKEAEKAREEIKKKVEKVLA
B9: usp_38_diff_out_18_14_271 (protein)
chain: SEELAAALQSNLESLERAVREDTERVIRLLEKNRDDPERVKRIVERAERDLAGVEAYAQEVLREARAAGDAATQEAAERLLEEARRAREEIRRKAEEVLA
B10: usp_38_diff_out_18_14_283 (protein)
chain: SEELSKALKSNLESLKEDVKKDTERVLRLLEKRKDDPEQVKRIKERAERNLEGVITYAEEVLKEAEKEGDEEVKKAAKELIEEAKKAREKIEEKVKEVLA
B11: usp_38_diff_out_18_14_266 (protein)
chain: SEELDEALVKNLETLKKDVKENTERVIKLLRKNKDDPERVKRIYERAKRNLEGVKKYAEEVLKEAEKRGWKKTVKAAKELLKEVEEAKKKIEEEYKKVME
B12: usp_38_diff_out_18_14_286 (protein)
chain: SAELAAAEKSALEILKKDVKEDTKRVIRLLEKAKDDPELVERIYERAKRDLAGVRAYAEEVLKRAEEAGDEETKAAAKELLKEIDKAKKEIDAAYKKVMA
B13: usp_38_diff_out_18_14_289 (protein)
chain: AEELSAAERAALELLLEEVRRDTERTIRLLRRVRDDPERVERIVERAERNLAGVRAYAEDVRARARAAGDEETVAAADRLLAEVEAARARIEEERRRVLA
B14: usp_38_diff_out_18_14_291 (protein)
chain: SEELSEAEKSALELLKEEVKKDTERTIKLLEKVKDDPERVERIVERANRNLEGVRAYAEAVKKEAEARGDEETVKAAEELLKTIEEARERIEKAYKEVKA
B15: usp_38_diff_out_18_14_277 (protein)
chain: SEELKEALKSNLESLKKDVEEDTKRVIELLDKRKDDPEEVKRIYERAKRNLAGVKEYAKEVLEEAEKAGDEETKKAAEELIKKAEEAEKKIEEKVKEVLA
B16: usp_38_diff_out_18_14_263 (protein)
chain: SEELAQADIDALNLLKKDVEEDTERVIRLLEKSKDDPERVKRIYERALRNLAGVKKYAEEVKKEAEERGNEETIKAANELLKTIEEAKKRLEEKYKEVMK
B17: usp_38_diff_out_18_14_276 (protein)
chain: SSELSEALKSNLESLKKDVKEDTERVLRLLDKRKDDPEQVKRIVERAERDLAGVREYAKEVLREAEERGDEETKKAAEELLKEADAALAKVKAKAKEVLA
B18: usp_38_diff_out_18_14_260 (protein)
chain: SEELKEATISNLKSLKEDVKEDTERVIRLLKARKDDPEQVKRIYERAKRNLEGVKTYAEEVLKEAEEEGWEELKKAAEELLKEIEEAEKKIEAEVKEVLA
B19: usp_38_diff_out_18_14_285 (protein)
chain: SAELAAAEKSALEILKKDVKEFTKRVIRLLKKSKDDPERVKRIYDRAKRDLAGVEKYAQEVLKRAEKAGDKETKAAAKELLKEIEKAKEEIEKEYKEVMA
B20: usp_38_diff_out_18_14_280 (protein)
chain: SEELSEALLSNLKSLKKDVEEYTKRVLRLLEKNKDDPERVKRIKERAERNLAGVKKYAEEVLKEAEEEGDEETLKAAKELKETAEKALAEIEKKVKEVLA
B21: usp_38_diff_out_18_14_281 (protein)
chain: SEELSKALLSNLESLKKDVEEDTERVLRLLEKNKDDPERVKRIVERAERDLAGVIEYAKEVLELAKKNGDEETLKAAKELIKKAEEARKRIEEKAKKVLA
B22: usp_38_diff_out_18_14_262 (protein)
chain: SEELAQADIDALNLLKEDVKKDTERKIRLLKKAKDDPELVKRIYERAKRNLEGVRTYAEEIKKRAEEAGDEETIKAAEELLKEIEEAEKKLEEAYKEVMA
B23: usp_38_diff_out_18_14_264 (protein)
chain: SEELSEAEKSALKLLKKDVEEETERVIRLLRQAKDDPERVKRIYERAKRNLAGVRKYAEEVLKRAEEAGDEETKKAAEELLKKIEEAEKRIEEEYKRVTA
B24: usp_38_diff_out_18_14_270 (protein)
chain: SEELKKALLSNLESLKKDVKEYTERVLRLLEKRKDDPEQVERIVERAERDLAGVEEYAKEVLKEAKKLGDEELLKAAEELIKLTKEARERIEKKREEVLK
B25: usp_38_diff_out_18_14_269 (protein)
chain: SAELAAAKVSNLKTLKEDVERDTERVIRLLEANRDDPERVRRIHERALRNLEGVRKYAEEVKEEAEKEGDKETVKAAEELLKKIEEARRRIDARYAEVMA
B26: usp_38_diff_out_18_14_258 (protein)
chain: SAELEEATISNLKLLKEDVKKETERVIRLLEKNKDDPERVKRIYERAQRDLAGVETYAKEVLEEAKKNGWEEKEKAAKELLEEVDKAKEEIEKKVKEVLA
B27: usp_38_diff_out_18_14_288 (protein)
chain: SEELSEAEISALKLLREDVERDTERTIRLLERARDDPERVRRIVERRERNLAGVRAYAEEVKKEAEERGDEETVKAAEELLRAIEEARARVAAARERVLA
B28: usp_38_diff_out_18_14_272 (protein)
chain: DEELSEALLSNLKSLKEDVKEYTKRVLRLLEANKDDPERVKRIYERAERNLEGVEKFAEEVLKEAKERGDEEVQKAAKELKEEAKKAREEIKKKVKEVLA
B29: usp_38_diff_out_18_14_275 (protein)
chain: SSELSEALQSNLESLKKDVKEDTERVLRLLEKRKDDPEQVKRIEERARRNLEGVIKFAEEVLKLAKELGDKETQKAAEELIKLAKEARKRVEEKVKEVLA
B30: usp_38_diff_out_18_14_259 (protein)
chain: SEELTEALISNLESLKEDVKKDTERVIRLLEKRKDDPEQVKRIKERFERDLAGVEKYAKEVLEEAKKEGNEKLAKAAEELLKTVEAARKEVEEKVAKVLA
B31: usp_38_diff_out_18_14_274 (protein)
chain: SEELSEALKSNLESLKKDVEKDTKRTIELLKKNKDDPERVKRIVERAERNLEGVITFAEEVLKEAEKRGDEEVKKAAEELIKKAKEALEKIKEEAKKVLA
B32: usp_38_diff_out_18_14_287 (protein)
chain: SEEEAEALKSALEILRGDVDAYTERVIRLLEQAAGDPERVRRIHERARRNLAGVRAYAEEVLKRAEEAGDEETKKAAEELLRRVAEAEARIAARYAEVTA

The target of this test is T1, USP38, Q8NB14.
T1 chain: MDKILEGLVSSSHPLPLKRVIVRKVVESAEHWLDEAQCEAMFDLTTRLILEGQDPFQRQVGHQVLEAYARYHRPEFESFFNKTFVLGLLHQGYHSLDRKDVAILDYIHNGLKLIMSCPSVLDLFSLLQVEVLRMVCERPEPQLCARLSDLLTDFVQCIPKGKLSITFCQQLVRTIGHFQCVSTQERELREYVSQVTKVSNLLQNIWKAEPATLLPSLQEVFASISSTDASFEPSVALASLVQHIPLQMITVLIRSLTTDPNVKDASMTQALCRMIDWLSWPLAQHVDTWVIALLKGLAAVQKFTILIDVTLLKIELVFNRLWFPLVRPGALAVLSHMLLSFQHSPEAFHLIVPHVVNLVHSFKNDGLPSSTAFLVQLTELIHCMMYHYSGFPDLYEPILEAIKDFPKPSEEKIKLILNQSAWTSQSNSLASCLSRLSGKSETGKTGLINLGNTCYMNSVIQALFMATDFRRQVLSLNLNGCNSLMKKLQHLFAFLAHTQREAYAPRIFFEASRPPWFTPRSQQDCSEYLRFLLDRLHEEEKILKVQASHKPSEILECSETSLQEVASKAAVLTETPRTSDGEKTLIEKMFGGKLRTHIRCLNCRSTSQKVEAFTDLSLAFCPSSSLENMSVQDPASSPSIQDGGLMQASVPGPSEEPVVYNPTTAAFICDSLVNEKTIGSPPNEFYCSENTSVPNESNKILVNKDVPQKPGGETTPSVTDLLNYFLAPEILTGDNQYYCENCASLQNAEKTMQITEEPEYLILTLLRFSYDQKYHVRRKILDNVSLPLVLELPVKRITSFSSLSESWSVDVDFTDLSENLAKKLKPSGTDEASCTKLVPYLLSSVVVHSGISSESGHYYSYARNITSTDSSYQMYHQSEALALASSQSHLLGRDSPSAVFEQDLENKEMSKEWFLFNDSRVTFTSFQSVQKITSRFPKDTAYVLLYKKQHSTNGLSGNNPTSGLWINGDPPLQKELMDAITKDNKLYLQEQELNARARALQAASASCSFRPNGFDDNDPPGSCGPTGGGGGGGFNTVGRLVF
The experiment in a line: median log2 fold change of GCK-ALFA target abundance (FLAG IP / Myc IP barcode read proportion) (log2 ratio); each designed protein is fused to an ALFA-tag nanobody in HEK293 cells to bring the named protein to FLAG-tagged glucokinase (GCK); Myc marks an untargeted standard; higher = target protein stabilised (more abundant). The following applies: target protein: 3xFLAG-MCP-GCK-ALFA reporter; HEK293 landing pad (RPLP). The procedure, abridged: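 Sequencing of reverse-transcribed, amplified circular RNA barcodes from anti-FLAG and anti-Myc immunoprecipitates provided the readout for an ALFA-nanobody-fused binder library recombined into HEK293 landing-pad cells. Those cells were induced with 2 μg mL^−1 doxycycline, transfected with a plasmid expressing a FLAG-tagged target and a Myc-tagged standard, and lysed after 48 h. Target abundance is the per-binder median log2 ratio of FLAG to Myc barcode read proportions. Only barcodes at a proportion of ≥10^−7 in both replicates and binders with ≥3 barcodes per replicate were kept, with a 10^−6 pseudocount added before the two replicates were pooled.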
For B1, the “median log2 fold change” value was 0.00299.
Take B2: the “median log2 fold change” value was -0.0262.
Then B3, with 0.0867; and B4, with 0.0912.
Take B5: the “median log2 fold change” value is -0.00242.
Then B6, with 0.0553.
B7: the “median log2 fold change” value is -1.06.
Then B8, with 0.237; and B9, with -0.0538; and B10, with -0.104.
Take B11: the “median log2 fold change” value is -0.521.
Consider B12, for which the “median log2 fold change” value came out at 0.128.
For the molecule B13, the “median log2 fold change” value was -0.0195.
Then B14, with -0.0115.
B15: the “median log2 fold change” value stood at 0.312.
Regarding B16, the “median log2 fold change” value came out at 0.123.
In the case of B17, the “median log2 fold change” value is 0.242.
Then B18, with 0.0949.
Then B19, with -0.615; and B20, with -0.87.
Then B21, with 0.189; and B22, with 0.391.
Take B23: the “median log2 fold change” value was determined as 0.118.
Then B24, with -0.331.
Then B25, with 0.153; and B26, with 0.144; and B27, with -0.282.
As to B28, the “median log2 fold change” value was -0.188.
For B29, the “median log2 fold change” value is -0.129.
With B30, the “median log2 fold change” value was -0.00381.
With B31, the “median log2 fold change” value stood at 0.186.
Turning to B32, the “median log2 fold change” value was -0.622.
